Screening results: PubChem, National Center for Advancing Translational Sciences (NCATS)
Rows were chosen to be rich in hits. Some 3.1% of all compounds tested hit in one or more screens of this group.
uPA generation: cell surface uPA generation inhibition. cell surface uPA generation assay, qHTS. Potency, µM (highest dose often 38.3 µM), hits mostly inhibitors. actives 0.31% (n = 330,000); active means well fitted inhibition curve with a large enough effect; tested in mouse RAW 264.7 cells; further: nearly all actives have a fitted effect of over 55% in size
RGS4 inhibitor: inhibitors of human regulator of G protein signaling 4; P49798; Transcreener GDP fluorescence polarization, RGS4-accelerated GTP hydrolysis; Potency, µM (top dose mostly 114 µM), most hits filed as inhibitors; actives 0.039% (n = 390,000); active means well fitted inhibition curve with a large enough effect; further: nearly all actives have a fitted effect of over 75% in size
Target sequence (P49798 whole entry, looked up): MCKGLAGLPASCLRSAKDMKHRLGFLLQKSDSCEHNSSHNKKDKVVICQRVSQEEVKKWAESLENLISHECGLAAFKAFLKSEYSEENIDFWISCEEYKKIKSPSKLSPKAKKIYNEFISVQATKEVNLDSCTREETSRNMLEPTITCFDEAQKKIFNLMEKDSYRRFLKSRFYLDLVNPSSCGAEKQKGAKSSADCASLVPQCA
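MLSMR compounds (23 nl, pin-transferred) preincubated 10 min at room temperature with a 500nM (2x) first reagent, then RGS4 at 900nM (2x) plus Transcreener GDP mix added; fluorescence polarization (620/688 nm) read before and after 90 min at 30 °C.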
D3 ag: activates the human D3 dopamine receptor; max activation, %; AID 652048; actives 0.58% (n = 410,000); D3R DiscoveRx beta-arrestin cells, luminescence, 90 min; P35462; in the data active means max activation above about 30%
Target sequence (P35462 whole entry, looked up): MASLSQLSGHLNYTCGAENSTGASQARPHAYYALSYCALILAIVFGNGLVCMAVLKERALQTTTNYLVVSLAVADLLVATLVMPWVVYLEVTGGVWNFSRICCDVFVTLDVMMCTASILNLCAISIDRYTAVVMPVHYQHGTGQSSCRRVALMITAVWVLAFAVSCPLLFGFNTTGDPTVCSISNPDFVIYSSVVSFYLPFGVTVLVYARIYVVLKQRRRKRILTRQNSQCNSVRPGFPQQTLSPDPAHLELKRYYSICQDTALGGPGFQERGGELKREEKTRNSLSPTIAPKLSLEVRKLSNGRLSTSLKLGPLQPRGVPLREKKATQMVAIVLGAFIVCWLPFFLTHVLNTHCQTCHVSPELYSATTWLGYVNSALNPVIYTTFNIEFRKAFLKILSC
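Agonist-mode cell screen: cells plated at 1500/well and incubated overnight at 37 °C, then exposed to library compounds for 90 min at 37 °C. Detection reagent was added for 30–60 min at room temperature, and luminescence was read.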
DRD3 antagonist: antagonists of human D3 dopamine receptor; D3R cells, DiscoveRx beta-arrestin luminescence, antagonist mode; stronger effect = lower value; max response, negative = inhibition, %; actives 2.5% (n = 360,000); in the data active means max response below about -50%
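Cells plated overnight at 1500 cells/well, then exposed to library compounds with dopamine controls for 90 minutes at 37 degrees C. DiscoveRx reagent added for 30–60 minutes at room temperature; luminescence read, quantitative HTS format.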
Numbers stand for hits; – = inactive; ? = inconclusive; · = not tested or not shown.

SMILES | uPA generation | RGS4 inhibitor | D3 ag | DRD3 antagonist
Cc1ccccc1CCNC(=O)Cn1ccc2cc(S(=O)(=O)N3CCCC3)ccc21 | – | – | – | –
COc1cc(C(=O)OCCN2CCCCC2)ccc1O | – | – | – | -58
COc1cccc(N2CCN(CC(=O)Nc3ccccc3C(=O)NCCc3ccccc3)CC2)c1 | – | – | 33.8 | –
COC(=O)c1cc2oc3ccccc3c2n1CC(=O)Nc1ccc(C)c(F)c1 | · | – | – | ·
NC[C@@H]1CC[C@@H](N)[C@@H](O[C@H]2[C@H](O)[C@@H](O[C@H]3O[C@H](CO)[C@@H](O)[C@H](N)[C@H]3O)[C@H](N)C[C@@H]2N)O1 | · | · | – | ·
Cn1c(N)c(C(=O)COC(=O)c2ccccc2C(=O)c2ccccc2)c(=O)n(C)c1=O | – | – | – | –
Cc1ccc(OCCn2c(-c3ccc(Cl)cc3)nc3ccccc3c2=O)c(C)c1 | · | – | – | ·
COc1cccc(CNc2nc3cc(-c4ccc(OC)c(OC)c4)sc3c(=O)n2C)c1 | · | · | 40 | –
COc1cccc(CNC(=O)c2ccc3nc(-c4ccc(F)cc4)c(-c4ccc(F)cc4)nc3c2)c1 | · | – | – | ·
COc1ccccc1CNS(=O)(=O)CCNC1CCCCC1 | – | – | – | -73
CSc1ccc(CCNC(=O)CCn2c(=O)c3cccn3c3ccc(F)cc32)cc1 | · | – | – | ·
CCOC(=O)c1c(N)n(-c2ccccc2CC)c2nc3ccccc3nc12 | · | – | – | ·
O=C(CN1/C(=C(/O)c2ccccc2)C(=O)c2ccccc2S1(=O)=O)c1ccccc1 | – | – | – | -88
COc1ccc(C(=O)Oc2c(CN3CCOCC3)cc(Cl)c3cccnc23)cc1 | – | – | – | –
CC(=O)c1cccc(NC(=O)c2cccc(NC(=O)c3ccco3)c2)c1 | – | ? | – | –
O=C(c1ccccc1Br)N1CCN(c2ccccn2)CC1 | – | – | 33.0 | –
O=C(C1CCCN(Cc2ccncc2)C1)N1CCc2ccccc2C1 (configuration not stated) | – | – | – | -71.6
Cc1ccc(NS(=O)(=O)c2c(C)[nH]c(C)c2C(=O)N2CCCC2)cc1Cl | – | – | – | -86
O=C(Nc1ccccc1C(=O)NC(Cc1c[nH]c2ccccc12)C(=O)O)c1ccco1 (configuration not stated) | – | – | – | -55
CCOC(=O)[C@]12CCC=C1N(Cc1ccccc1)C(=O)[C@H](CC(=O)NCC13CC4CC(CC(C4)C1)C3)C2 | · | · | – | -53
O=C(NNC(=O)C1CC(c2cccnc2)=NO1)Nc1ccccc1F (configuration not stated) | – | – | – | –
CN1CCc2c(sc(/N=C/c3c[nH]c4ccccc34)c2C(N)=O)C1 | – | – | – | -52
CCN(CC)CCNC(=O)c1ccc(Sc2ccc(Cl)cc2)c(NC(C)=O)c1 | – | – | – | -77
Clc1ccc(SCCN2CCNCC2)cc1 | ? | – | – | –
O=C(CCC(=O)Nc1ccccc1)NNC(=O)CCc1ccccc1 | – | – | – | –
SMILES | uPA generation | RGS4 inhibitor | D3 ag | DRD3 antagonist
O=C1c2cccc3cccc(c23)C(=O)N1CC1CCN(CC(O)COc2ccc3ccccc3c2)CC1 (configuration not stated) | ? | – | – | ?
CCOc1cc(C(=O)N2CC(=O)Nc3ccc(C)cc3C2c2ccccc2)cc(OCC)c1OCC (configuration not stated) | · | – | – | ·
O=C(Nc1ccc(N2CCN(C(=O)c3ccc(Cl)cc3)CC2)cc1)c1ccc2c(c1)OCCO2 | · | – | 43 | –
CCN1CCN(c2nc(Nc3ccccc3F)nc(N)c2[N+](=O)[O-])CC1 | – | – | – | -63
CCN(C(=O)Cn1c(=O)oc2cc(S(=O)(=O)N3CCCCC3)ccc21)c1ccccc1 | · | – | – | ·
COCCn1c(SCC(=O)N2CCCC2)nc2c(c1=O)SCC2 | · | · | – | –
COC(=O)c1ccccc1OCCN1CCCCCC1 | – | – | – | -57
CCOC(=O)c1ccc(NC(=O)CCc2c(C)nc3nc[nH]n3c2=O)cc1 | · | – | – | ·
CN(c1nnc(NC(=O)Nc2ccc(Br)cc2)s1)C1CCCCC1 | · | – | – | ·
O=C(NCCCN1CCN(CCCNC(=O)c2cccc(Cl)c2)CC1)c1cccc(Cl)c1 | – | – | – | –
O=C(Oc1c(CN2CCOCC2)cc(Cl)c2cccnc12)c1cccs1 | – | – | – | -63
CC1CC(C)CN(CCOc2ccc(Cl)cc2Cl)C1 (configuration not stated) | – | – | – | -96.7
O=C(Nc1ccccc1C(=O)O)c1ccc(Cl)c(S(=O)(=O)N2CCOCC2)c1 | – | – | – | –
CC(C)CC(=O)/C(=C\c1ccc(Cl)cc1Cl)n1cncn1 | 7.1µM | ? | – | –
Nc1nc(Nc2cccc(F)c2)nc(N2CCOCC2)c1[N+](=O)[O-] | – | – | – | –
CC1CCN(C(c2ccccc2)c2nnnn2C(C)(C)C)CC1 (configuration not stated) | – | – | – | –
N#Cc1ccccc1Cn1c(SCC(=O)NCc2ccccc2)nc2ccccc21 | · | – | – | ·
CCCCCCSc1ccc(-c2nc3ccc(C)cn3c2NCc2ccccc2)cc1OC | – | – | – | –
Cc1cccc(CSc2ncc(Cl)c(C(=O)Nc3sc4c(c3C(N)=O)CCCC4)n2)c1 | · | – | – | ·
O=C(NCCCN1CCC(Cc2ccccc2)CC1)C1CCC(=O)N1C1CCCC1 (configuration not stated) | – | – | – | -118
Cc1ccc(C(=O)/C=C/Nc2ccccc2C(N)=O)cc1 | – | – | – | -80
Cc1ccc2c(c1)C(C)CC(C)(C)N2C(=O)CN1CCN(C)CC1 (configuration not stated) | – | – | – | -93
COc1ccc(C(=O)NC2(C(F)(F)F)C(=O)NC(C)=C2C#N)cc1 (configuration not stated) | · | – | – | ·
COc1ccc(-c2nc3sc(CCNS(=O)(=O)c4c(C)cc(C)cc4C)c(C)n3n2)cc1 | · | – | – | ·
COc1cc(OC)c(OC)cc1CN(C)CC1CCCN(CCc2ccccc2F)C1 (configuration not stated) | – | – | – | -51.2
O=[N+]([O-])c1c(Nc2ccccc2O)cc(N2CCOCC2)c2nonc12 | – | – | – | –
O=C(NC1CCCC1)C(c1ccncc1)N(C(=O)Cc1cccs1)c1ccc(F)cc1 (configuration not stated) | – | – | 38 | –
CN1CCN(Cc2nc3c(c(=O)n(C)c(=O)n3C)n2CCCc2ccccc2)CC1 | – | – | – | -52
COc1ccccc1CNCCS(=O)(=O)NCc1ccccc1OC | – | – | – | ?
O=C(Nc1cccc(Cl)c1)Nc1nccs1 | – | – | – | ?
